Binding signal data for 39 sequences are collected here from article PMC7862700, “An all-to-all approach to the identification of sequence-specific readers for epigenetic DNA modifications on cytosine”.

ETV6, sequence (P41212 whole entry): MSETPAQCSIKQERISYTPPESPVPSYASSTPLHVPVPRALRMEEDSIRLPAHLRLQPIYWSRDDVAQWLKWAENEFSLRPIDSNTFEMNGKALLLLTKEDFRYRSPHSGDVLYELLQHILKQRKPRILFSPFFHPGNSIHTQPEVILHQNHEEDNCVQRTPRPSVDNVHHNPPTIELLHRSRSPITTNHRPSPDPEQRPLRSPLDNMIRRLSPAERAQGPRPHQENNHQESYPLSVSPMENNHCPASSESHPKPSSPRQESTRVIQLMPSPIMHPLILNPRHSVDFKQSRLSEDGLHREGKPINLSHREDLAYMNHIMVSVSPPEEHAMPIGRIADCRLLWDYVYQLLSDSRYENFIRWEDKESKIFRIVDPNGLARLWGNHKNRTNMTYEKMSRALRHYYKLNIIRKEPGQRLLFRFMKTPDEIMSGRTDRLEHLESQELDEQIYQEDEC

The first test has as its target T1, ETV3 (Homo sapiens, UniProt P41162-2 1-143).
T1 sequence: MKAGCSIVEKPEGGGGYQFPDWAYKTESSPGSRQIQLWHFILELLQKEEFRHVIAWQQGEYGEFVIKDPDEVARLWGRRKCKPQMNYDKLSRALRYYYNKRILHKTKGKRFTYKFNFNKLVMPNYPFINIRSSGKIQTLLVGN
The experiment in a line: DAPPL (digital affinity profiling via proximity ligation, sequencing); 10 mM Tris-HCl pH 7.5, 50 mM NaCl, 1 mM DTT, 4% glycerol, room temperature, 30 min; GST-TFs on glutathione beads, 16-mer random dsDNA library, 0.1% formaldehyde crosslink after washing; high values mean tight binding. The following applies: protein: recombinant; tags: N-terminal GST; dsDNA, one strand shown. The method, boiled down:
(§1)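 Human transcription factors carrying a GST fusion were produced in yeast, bound to glutathione beads, tagged with DNA barcodes and pooled together with a tag-only sample. Each pool was held with 200 nmole of a random double-stranded 16-mer DNA library in Tris/NaCl/DTT/glycerol buffer for 30 min at room temperature, then washed, crosslinked in 0.1% formaldehyde, proximity-ligated with BsaI/T4 ligase (1 h, 37 °C), PCR-amplified and sequenced on an Illumina NextSeq500. Binding signal is the read frequency of each hexamer for a given factor divided by its frequency in the tag-only sample.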
Regarding ATGATC, the binding signal is 1.2 fold enrichment (6-mer frequency, TF over GST control).
Still for that read-out and setting: under ACACTG stands 1.01 fold enrichment (6-mer frequency, TF over GST control); under CCTGTG, 1.07 fold enrichment (6-mer frequency, TF over GST control).
The same measure, in the same setting: under CTGGTC stands 1.24 fold enrichment (6-mer frequency, TF over GST control).
Turning to TTTATT, the binding signal is 1.33 fold enrichment (6-mer frequency, TF over GST control).
On to TACAAA, for which the binding signal is 1.08 fold enrichment (6-mer frequency, TF over GST control).
On to CCTGCA, for which the binding signal was 1.22 fold enrichment (6-mer frequency, TF over GST control).
On the same count and under the same terms, under ACTGCC stands 1.46 fold enrichment (6-mer frequency, TF over GST control); under ATAATT, 1.32 fold enrichment (6-mer frequency, TF over GST control); under CCTCGG, 1.05 fold enrichment (6-mer frequency, TF over GST control).
For TTAATC, the binding signal is 1.24 fold enrichment (6-mer frequency, TF over GST control).
On to CTGTTG, for which the binding signal was 1.21 fold enrichment (6-mer frequency, TF over GST control).
Regarding ACATAC, the binding signal was 1.18 fold enrichment (6-mer frequency, TF over GST control).
For the sequence GTTCCG, the binding signal is 2.17 fold enrichment (6-mer frequency, TF over GST control).
Take ATTGCC: the binding signal was 1.31 fold enrichment (6-mer frequency, TF over GST control).
Same read-out and setting: next, CGTTCC: 1.41 fold enrichment (6-mer frequency, TF over GST control); GCTATG: 1.23 fold enrichment (6-mer frequency, TF over GST control).
With GGATGT, the binding signal is 1.78 fold enrichment (6-mer frequency, TF over GST control).
For the sequence TGTCTC, the binding signal is 1.21 fold enrichment (6-mer frequency, TF over GST control).
Regarding CGCTCC, the binding signal is 1.19 fold enrichment (6-mer frequency, TF over GST control).
With GCTGTA, the binding signal was 1.08 fold enrichment (6-mer frequency, TF over GST control).
On to TGCCTG, for which the binding signal was 1.31 fold enrichment (6-mer frequency, TF over GST control).
For the sequence CCGGCA, the binding signal is 1.45 fold enrichment (6-mer frequency, TF over GST control).
ACCTTC: the binding signal was 1.8 fold enrichment (6-mer frequency, TF over GST control).
Take TGATCC: the binding signal is 1.24 fold enrichment (6-mer frequency, TF over GST control).
Consider CCGACG, for which the binding signal is 1.16 fold enrichment (6-mer frequency, TF over GST control).
For the sequence TGCCTT, the binding signal was 1.31 fold enrichment (6-mer frequency, TF over GST control).
In the case of AGATGA, the binding signal is 1.1 fold enrichment (6-mer frequency, TF over GST control).
Take ACTTGG: the binding signal is 1.2 fold enrichment (6-mer frequency, TF over GST control).
With CCACGA, the binding signal is 1.02 fold enrichment (6-mer frequency, TF over GST control).
With ACTCCA, the binding signal is 1.17 fold enrichment (6-mer frequency, TF over GST control).
CAACCC: the binding signal was 1.27 fold enrichment (6-mer frequency, TF over GST control).
Same read-out and setting: next, TCTACG: 1.32 fold enrichment (6-mer frequency, TF over GST control); AATAGG: 1.15 fold enrichment (6-mer frequency, TF over GST control); TCCATC: 1.22 fold enrichment (6-mer frequency, TF over GST control).
In the case of ATTAAC, the binding signal was 1.26 fold enrichment (6-mer frequency, TF over GST control).
CCCACT: the binding signal was 1.32 fold enrichment (6-mer frequency, TF over GST control).
In the case of ACACAT, the binding signal is 1.2 fold enrichment (6-mer frequency, TF over GST control).
As for ACGACA, the binding signal is 1.08 fold enrichment (6-mer frequency, TF over GST control).

The next test addresses ETV6 (Homo sapiens, UniProt P41212 1-452). The description is as above. To be noted: protein: recombinant; tags: N-terminal GST; dsDNA, one strand shown. The method, boiled down: as §1
As for ATGATC, the binding signal was 1.19 fold enrichment (6-mer frequency, TF over GST control).
ACACTG: the binding signal was 1.04 fold enrichment (6-mer frequency, TF over GST control).
Consider CCTGTG, for which the binding signal is 1.06 fold enrichment (6-mer frequency, TF over GST control).
For CTGGTC, the binding signal is 1.08 fold enrichment (6-mer frequency, TF over GST control).
The same measure, in the same setting: under TTTATT stands 1.28 fold enrichment (6-mer frequency, TF over GST control); under TACAAA, 1.16 fold enrichment (6-mer frequency, TF over GST control).
As for CCTGCA, the binding signal was 1.28 fold enrichment (6-mer frequency, TF over GST control).
As for ACTGCC, the binding signal is 1.4 fold enrichment (6-mer frequency, TF over GST control).
As for ATAATT, the binding signal is 1.45 fold enrichment (6-mer frequency, TF over GST control).
Regarding CCTCGG, the binding signal was 1.24 fold enrichment (6-mer frequency, TF over GST control).
Take TTAATC: the binding signal is 1.21 fold enrichment (6-mer frequency, TF over GST control).
As to CTGTTG, the binding signal is 1.08 fold enrichment (6-mer frequency, TF over GST control).
For ACATAC, the binding signal is 1.17 fold enrichment (6-mer frequency, TF over GST control).
Consider GTTCCG, for which the binding signal was 1.9 fold enrichment (6-mer frequency, TF over GST control).
On to ATTGCC, for which the binding signal is 1.26 fold enrichment (6-mer frequency, TF over GST control).
Take CGTTCC: the binding signal was 1.42 fold enrichment (6-mer frequency, TF over GST control).
With GCTATG, the binding signal was 1.1 fold enrichment (6-mer frequency, TF over GST control).
Consider GGATGT, for which the binding signal is 1.66 fold enrichment (6-mer frequency, TF over GST control).
Consider TGTCTC, for which the binding signal was 1.22 fold enrichment (6-mer frequency, TF over GST control).
Take CGCTCC: the binding signal was 1.11 fold enrichment (6-mer frequency, TF over GST control).
Regarding GCTGTA, the binding signal is 1.13 fold enrichment (6-mer frequency, TF over GST control).
Consider TGCCTG, for which the binding signal is 1.18 fold enrichment (6-mer frequency, TF over GST control).
As to CCGGCA, the binding signal is 1.61 fold enrichment (6-mer frequency, TF over GST control).
Take ACCTTC: the binding signal is 1.96 fold enrichment (6-mer frequency, TF over GST control).
On to TGATCC, for which the binding signal is 1.26 fold enrichment (6-mer frequency, TF over GST control).
As to CCGACG, the binding signal is 1.31 fold enrichment (6-mer frequency, TF over GST control).
On the same count and under the same terms, under TGCCTT stands 1.23 fold enrichment (6-mer frequency, TF over GST control).
On the same count and under the same terms, next, AGATGA: 1.13 fold enrichment (6-mer frequency, TF over GST control); ACTTGG: 1.16 fold enrichment (6-mer frequency, TF over GST control).
Still for that read-out and setting: next, CCACGA: 1.01 fold enrichment (6-mer frequency, TF over GST control).
Consider ACTCCA, for which the binding signal is 1.13 fold enrichment (6-mer frequency, TF over GST control).
As for CAACCC, the binding signal is 1.22 fold enrichment (6-mer frequency, TF over GST control).
The same measure, in the same setting: under TCTACG stands 1.2 fold enrichment (6-mer frequency, TF over GST control); under AATAGG, 1.27 fold enrichment (6-mer frequency, TF over GST control).
On to TCCATC, for which the binding signal is 1.13 fold enrichment (6-mer frequency, TF over GST control).
On to ATTAAC, for which the binding signal was 1.22 fold enrichment (6-mer frequency, TF over GST control).
For the sequence CCCACT, the binding signal is 1.37 fold enrichment (6-mer frequency, TF over GST control).
For the sequence ACACAT, the binding signal is 1.22 fold enrichment (6-mer frequency, TF over GST control).
Still for that read-out and setting: next, ACGACA: 1.22 fold enrichment (6-mer frequency, TF over GST control).
